Results from the supplement of paper PMC10849652.
The full data set covers some 8,800 targets. This sample favours those with a hit. About 0.5% of all pairs of compound and target were hits.

What was measured:
Assay in all cases: log2 fold change, soluble protein after heating vs DMSO (PISA); higher = thermal stabilisation; K562 lysate, 10 uM; active = over 0.2 and 3.5 SD of the protein, either way, in both replicates (recomputed)
[1] = compound: C1=CC=C(C=C1)[C@H](COC2=CC3=C(C=C2)NC(=O)N3)NC(=O)C4=CC=CN(C4=O)CC5=CC(=C(C=C5)F)F
Summary of the method: (§1)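 Following dounce homogenisation of K562 pellets in PBS pH 7.4 with 1 mM MgCl2, crude extract at 1 mg/mL protein was incubated for 30 min with 10 μM compound. Aliquots were then heated for 3 min over 48°C-58°C and pooled, NP-40 was added to 0.5% at 4°C, and soluble protein was recovered as the supernatant at 21,000xg for 90 min. Channel-sum-equalised TMTpro 16plex LC-MS/MS quantified this protein. Each value, from duplicates, is a log-two fold change in thermal stability relative to solvent controls.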

[2] = compound: CC1=C(SC2=C1C(=N[C@H](C3=NN=C(N32)C)CC(=O)N)C4=CC=C(C=C4)Cl)C
Summary of the method: as §1

[3] = compound: CC1=C2C(=CC=C1)N=C(N(C2=O)C3=CC=CC=C3C)CN4C=NC5=C(N=CN=C54)N
Summary of the method: as §1

[4] = compound: Cc1sc2c(c1C)C(c1ccc(Cl)cc1)=N[C@@H](CC(=O)OC(C)(C)C)c1nnc(C)n1-2
Summary of the method: as §1

[5] = compound: c1ccc([C@@H]2C[C@H]2NC2CCNCC2)cc1
Summary of the method: as §1

Measured: log2 fold change

CAMK2G isoform 8 (UniProt Q13555)
UniProt Q13555, sequence (Q13555 whole entry, looked up): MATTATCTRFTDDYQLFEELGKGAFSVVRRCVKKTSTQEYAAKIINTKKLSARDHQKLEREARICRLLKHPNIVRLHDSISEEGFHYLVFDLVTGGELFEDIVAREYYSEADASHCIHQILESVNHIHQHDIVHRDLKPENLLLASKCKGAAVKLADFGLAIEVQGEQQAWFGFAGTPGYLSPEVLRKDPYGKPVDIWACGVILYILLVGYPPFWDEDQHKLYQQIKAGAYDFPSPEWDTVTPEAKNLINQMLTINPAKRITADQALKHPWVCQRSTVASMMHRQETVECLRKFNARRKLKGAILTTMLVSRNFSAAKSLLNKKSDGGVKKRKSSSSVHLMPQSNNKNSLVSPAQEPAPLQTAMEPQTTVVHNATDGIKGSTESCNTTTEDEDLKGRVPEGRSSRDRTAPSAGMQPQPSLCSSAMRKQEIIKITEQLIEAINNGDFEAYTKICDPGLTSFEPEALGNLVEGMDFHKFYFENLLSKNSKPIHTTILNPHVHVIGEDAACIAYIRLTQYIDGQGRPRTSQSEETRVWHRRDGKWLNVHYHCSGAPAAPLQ
inactive: [1] 0.048 | [2] -0.063 | [3] -0.053 | [4] -0.007 | [5] -0.037

ATG4B (UniProt Q9Y4P1)
inactive: [1] 0.004 | [2] 0.034 | [3] 0.017 | [4] -0.002 | [5] 0.051

CCNC (UniProt P24863)
UniProt P24863, sequence (P24863 whole entry, looked up): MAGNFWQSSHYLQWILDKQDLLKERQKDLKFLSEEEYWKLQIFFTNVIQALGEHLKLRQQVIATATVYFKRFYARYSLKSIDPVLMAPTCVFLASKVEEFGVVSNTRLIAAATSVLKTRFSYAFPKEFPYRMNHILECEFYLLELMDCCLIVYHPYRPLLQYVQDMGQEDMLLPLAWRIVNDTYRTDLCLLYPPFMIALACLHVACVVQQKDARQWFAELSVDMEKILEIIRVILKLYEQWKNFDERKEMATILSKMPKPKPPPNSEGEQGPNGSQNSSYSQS
inactive: [1] 0.045 | [2] -0.09 | [3] -0.035 | [4] -0.036 | [5] -0.129

ATP9B (UniProt O43861)
inactive: [1] 0.109 | [2] -0.028 | [3] 0.015 | [4] -0.019 | [5] -0.079

CAD (UniProt P27708)
UniProt P27708, sequence (P27708 whole entry, looked up): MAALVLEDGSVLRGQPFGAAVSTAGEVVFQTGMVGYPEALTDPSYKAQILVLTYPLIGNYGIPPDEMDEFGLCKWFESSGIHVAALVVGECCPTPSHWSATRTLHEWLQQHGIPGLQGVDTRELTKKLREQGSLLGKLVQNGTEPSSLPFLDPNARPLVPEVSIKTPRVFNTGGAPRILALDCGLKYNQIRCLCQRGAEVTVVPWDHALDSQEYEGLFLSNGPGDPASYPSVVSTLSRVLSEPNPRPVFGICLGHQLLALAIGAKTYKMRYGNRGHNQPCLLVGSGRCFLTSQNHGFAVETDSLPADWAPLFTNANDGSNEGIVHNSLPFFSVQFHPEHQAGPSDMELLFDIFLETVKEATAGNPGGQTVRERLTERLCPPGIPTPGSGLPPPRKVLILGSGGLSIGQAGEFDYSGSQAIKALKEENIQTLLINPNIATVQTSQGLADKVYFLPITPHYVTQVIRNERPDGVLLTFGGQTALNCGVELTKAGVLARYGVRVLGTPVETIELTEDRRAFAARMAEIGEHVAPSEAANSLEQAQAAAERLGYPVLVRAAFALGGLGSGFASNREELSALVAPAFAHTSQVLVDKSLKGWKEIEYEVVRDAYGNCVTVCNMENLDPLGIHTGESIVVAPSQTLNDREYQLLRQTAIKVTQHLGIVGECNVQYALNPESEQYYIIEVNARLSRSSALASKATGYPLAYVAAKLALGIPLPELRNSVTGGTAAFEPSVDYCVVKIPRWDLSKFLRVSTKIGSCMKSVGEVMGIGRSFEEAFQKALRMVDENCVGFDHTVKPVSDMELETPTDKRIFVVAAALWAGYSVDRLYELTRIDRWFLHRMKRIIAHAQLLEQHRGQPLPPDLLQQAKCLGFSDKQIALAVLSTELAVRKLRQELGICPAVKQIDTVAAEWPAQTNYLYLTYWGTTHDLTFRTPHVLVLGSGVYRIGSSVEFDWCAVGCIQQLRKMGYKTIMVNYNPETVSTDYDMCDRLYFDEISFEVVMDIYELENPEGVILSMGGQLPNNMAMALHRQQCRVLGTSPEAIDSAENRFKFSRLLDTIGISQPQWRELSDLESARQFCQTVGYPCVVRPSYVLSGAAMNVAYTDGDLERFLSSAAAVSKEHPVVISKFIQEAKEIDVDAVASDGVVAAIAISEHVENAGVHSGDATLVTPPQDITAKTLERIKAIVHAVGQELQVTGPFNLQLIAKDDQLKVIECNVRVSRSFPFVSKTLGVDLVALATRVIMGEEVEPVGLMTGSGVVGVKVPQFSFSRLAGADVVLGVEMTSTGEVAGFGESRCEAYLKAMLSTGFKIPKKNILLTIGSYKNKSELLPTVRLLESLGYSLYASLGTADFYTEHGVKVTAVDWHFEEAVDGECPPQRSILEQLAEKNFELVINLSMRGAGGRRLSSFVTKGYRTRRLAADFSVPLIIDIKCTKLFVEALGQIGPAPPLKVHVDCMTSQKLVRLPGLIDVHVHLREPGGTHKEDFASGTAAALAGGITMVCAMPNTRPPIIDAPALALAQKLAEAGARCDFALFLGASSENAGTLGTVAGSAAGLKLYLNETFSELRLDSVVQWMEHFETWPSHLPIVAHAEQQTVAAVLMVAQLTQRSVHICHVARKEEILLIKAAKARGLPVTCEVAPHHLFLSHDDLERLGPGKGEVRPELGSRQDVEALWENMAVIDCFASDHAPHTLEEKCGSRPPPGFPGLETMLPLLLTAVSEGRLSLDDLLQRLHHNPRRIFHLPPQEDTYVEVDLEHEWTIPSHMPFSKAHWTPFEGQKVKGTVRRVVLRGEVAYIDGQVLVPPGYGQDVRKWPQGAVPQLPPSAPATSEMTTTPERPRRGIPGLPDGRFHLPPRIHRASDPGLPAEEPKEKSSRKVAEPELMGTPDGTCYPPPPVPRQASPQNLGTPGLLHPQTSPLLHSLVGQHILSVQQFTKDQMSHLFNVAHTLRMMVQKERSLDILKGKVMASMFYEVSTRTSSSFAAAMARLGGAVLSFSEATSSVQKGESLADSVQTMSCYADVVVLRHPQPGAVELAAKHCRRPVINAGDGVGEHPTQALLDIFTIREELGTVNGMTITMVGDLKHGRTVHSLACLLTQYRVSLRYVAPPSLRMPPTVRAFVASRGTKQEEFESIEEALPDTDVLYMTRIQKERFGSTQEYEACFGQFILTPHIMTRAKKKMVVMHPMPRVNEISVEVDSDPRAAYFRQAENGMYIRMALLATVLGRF
inactive: [1] -0.011 | [2] 0.009 | [3] 0.003 | [4] 0.022 | [5] 0.002

CALB2 (UniProt P22676)
UniProt P22676, sequence (P22676 whole entry, looked up): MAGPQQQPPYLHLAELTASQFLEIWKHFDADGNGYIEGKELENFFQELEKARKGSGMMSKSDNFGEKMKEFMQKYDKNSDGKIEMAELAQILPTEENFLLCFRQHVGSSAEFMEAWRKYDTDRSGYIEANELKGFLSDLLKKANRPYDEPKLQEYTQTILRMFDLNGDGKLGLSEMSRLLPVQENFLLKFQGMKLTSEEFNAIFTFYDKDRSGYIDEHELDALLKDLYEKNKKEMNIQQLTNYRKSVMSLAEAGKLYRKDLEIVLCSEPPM
inactive: [1] -0.067 | [2] -0.053 | [3] 0.009 | [4] -0.007 | [5] 0.013

CDC123 (UniProt O75794)
UniProt O75794, sequence (O75794 whole entry, looked up): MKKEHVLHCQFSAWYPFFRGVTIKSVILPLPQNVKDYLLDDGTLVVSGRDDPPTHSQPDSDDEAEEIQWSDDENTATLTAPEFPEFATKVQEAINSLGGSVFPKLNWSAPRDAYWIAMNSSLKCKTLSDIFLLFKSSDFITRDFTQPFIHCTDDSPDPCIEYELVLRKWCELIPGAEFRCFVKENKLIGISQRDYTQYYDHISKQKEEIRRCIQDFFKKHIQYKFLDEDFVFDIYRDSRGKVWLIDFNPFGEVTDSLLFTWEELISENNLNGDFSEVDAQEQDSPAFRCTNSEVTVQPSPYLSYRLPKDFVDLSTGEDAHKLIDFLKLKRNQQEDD
inactive: [1] -0.035 | [2] 0.02 | [3] -0.038 | [4] 0.073 | [5] 0.004

CFDP1 (UniProt Q9UEE9)
UniProt Q9UEE9, sequence (Q9UEE9 whole entry, looked up): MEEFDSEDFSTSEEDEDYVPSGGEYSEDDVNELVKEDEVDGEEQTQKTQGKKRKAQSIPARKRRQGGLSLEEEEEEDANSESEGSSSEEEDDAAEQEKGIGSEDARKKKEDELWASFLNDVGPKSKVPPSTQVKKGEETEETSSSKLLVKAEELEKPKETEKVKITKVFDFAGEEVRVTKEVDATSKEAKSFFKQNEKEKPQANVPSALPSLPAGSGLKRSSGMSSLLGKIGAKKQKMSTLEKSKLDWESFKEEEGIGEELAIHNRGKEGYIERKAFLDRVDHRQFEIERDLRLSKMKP
inactive: [1] 0.051 | [2] -0.03 | [3] -0.017 | [4] -0.03 | [5] -0.124

CHAF1A (UniProt Q13111)
UniProt Q13111, sequence (Q13111 whole entry, looked up): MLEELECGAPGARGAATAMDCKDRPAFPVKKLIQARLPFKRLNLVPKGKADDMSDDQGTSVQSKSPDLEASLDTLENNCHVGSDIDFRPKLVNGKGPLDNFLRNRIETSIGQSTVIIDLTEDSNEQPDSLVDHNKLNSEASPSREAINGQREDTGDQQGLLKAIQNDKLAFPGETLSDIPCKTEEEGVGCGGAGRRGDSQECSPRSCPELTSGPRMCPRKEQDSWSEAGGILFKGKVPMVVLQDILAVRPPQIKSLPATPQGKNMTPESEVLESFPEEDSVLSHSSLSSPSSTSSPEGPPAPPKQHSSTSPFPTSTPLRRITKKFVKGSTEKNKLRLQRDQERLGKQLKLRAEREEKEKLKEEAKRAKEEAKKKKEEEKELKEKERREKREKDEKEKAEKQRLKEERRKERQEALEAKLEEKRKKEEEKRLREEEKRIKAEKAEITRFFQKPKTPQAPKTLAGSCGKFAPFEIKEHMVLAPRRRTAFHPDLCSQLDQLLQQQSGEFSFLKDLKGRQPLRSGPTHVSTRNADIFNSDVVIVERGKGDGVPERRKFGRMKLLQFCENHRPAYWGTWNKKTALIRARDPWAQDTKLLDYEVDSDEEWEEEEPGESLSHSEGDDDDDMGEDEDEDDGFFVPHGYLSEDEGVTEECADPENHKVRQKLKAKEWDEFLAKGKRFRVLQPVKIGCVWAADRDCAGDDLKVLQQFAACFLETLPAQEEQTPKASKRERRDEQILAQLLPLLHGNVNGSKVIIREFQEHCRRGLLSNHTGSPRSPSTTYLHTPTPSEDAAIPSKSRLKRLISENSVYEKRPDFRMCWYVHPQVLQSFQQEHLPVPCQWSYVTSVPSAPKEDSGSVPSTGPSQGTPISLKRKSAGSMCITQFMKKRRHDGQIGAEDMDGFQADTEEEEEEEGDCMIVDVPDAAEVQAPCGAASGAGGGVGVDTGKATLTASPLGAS
inactive: [1] -0.099 | [2] 0.136 | [3] 0.041 | [4] 0.017 | [5] 0.022
